Test in all cases: NCI-60 one-dose screen, 48 h (100 = growth as untreated, 0 = no growth, -100 = all killed)
One experiment concerns SK-MEL-2 melanoma. To be noted: 10 µM unless noted.
The subject of a further experiment is EKVX NSCLC. To be noted: 10 µM unless noted.
The next experiment deals with SN12C renal. Conditions: 10 µM unless noted.
The test system of a further experiment is UO-31 renal. Conditions: 10 µM unless noted.
For another experiment, the system named is TK-10 renal. To be noted: 10 µM unless noted.
The test system of a further experiment is A498 renal. To be noted: 10 µM unless noted.
In another experiment the test system is CCRF-CEM leukemia. To be noted: 10 µM unless noted.
Another experiment relates to MOLT-4 leukemia. To be noted: 10 µM unless noted.
The next experiment concerns SR leukemia. To be noted: 10 µM unless noted.
The subject of another experiment is RPMI-8226 leukemia. To be noted: 10 µM unless noted.
A further experiment deals with OVCAR-8 ovarian. Conditions: 10 µM unless noted.
The next experiment has as its system OVCAR-5 ovarian. Conditions: 10 µM unless noted.
The test system of the next experiment is OVCAR-4 ovarian. To be noted: 10 µM unless noted.
Another experiment has as its system IGROV1 ovarian. To be noted: 10 µM unless noted.
Another experiment concerns OVCAR-3 ovarian. To be noted: 10 µM unless noted.
The test system of a further experiment is HS 578T breast. To be noted: 10 µM unless noted.
The next experiment concerns NCI/ADR-RES ovarian. To be noted: 10 µM unless noted.
A further experiment has as its system ACHN renal. Conditions: 10 µM unless noted.
For another experiment, the system named is CAKI-1 renal. To be noted: 10 µM.
Another experiment deals with SK-OV-3 ovarian. To be noted: 10 µM unless noted.

About 83,000 compounds went through this panel and 20% of them were active in at least one assay; those are over-represented in the sample as a whole.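 Treatment: one concentration, 48 hours, 96-well format. Scoring: percent growth, with anything below 10 considered active.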 Values without a mark were called inactive. Activity calls are given as the source filed them.

In the case of `COc1ccc(NC(=O)Nc2ccc(-c3ccc(OC)c(OC)c3)nc2C)cc1`, the growth is 79.6% with SK-MEL-2 melanoma; 91.1% in the experiment on EKVX NSCLC; 64.4% in the experiment with SN12C renal; 81.7% in the experiment with UO-31 renal; 60.4% in the experiment on TK-10 renal; 71.9% in the experiment with A498 renal. Besides, the growth in the experiment with CCRF-CEM leukemia was 97.2%; in the experiment with MOLT-4 leukemia it was 85.6%; in the experiment on SR leukemia it was 57.3%; with RPMI-8226 leukemia, 83.8%; in the experiment with OVCAR-8 ovarian, 47.4%; in the experiment with OVCAR-5 ovarian it was 98%. The growth in the experiment on OVCAR-4 ovarian was 29.5%; in the experiment on IGROV1 ovarian, 77.1%; in the experiment on OVCAR-3 ovarian, 102%; in the experiment with HS 578T breast, 40%; in the experiment with NCI/ADR-RES ovarian, 85%.

With `NC(CCCC(N)C(=O)c1ccccc1)C(=O)O` (stereo unspecified), the growth in the experiment with SK-MEL-2 melanoma was 92.7%; in the experiment on EKVX NSCLC, 101%; with SN12C renal, 104%; in the experiment on UO-31 renal it was 84.3%; in the experiment on TK-10 renal it was 86.7%; with A498 renal, 103%. The growth in the experiment with CCRF-CEM leukemia is 111%; with MOLT-4 leukemia, 94.5%; with SR leukemia, 124%; in the experiment with RPMI-8226 leukemia, 115%; in the experiment with OVCAR-8 ovarian, 86.2%; in the experiment on OVCAR-5 ovarian it was 103%. Also, the growth is 97.3% in the experiment with OVCAR-4 ovarian; 101% in the experiment with IGROV1 ovarian; 110% in the experiment on OVCAR-3 ovarian; 108% with HS 578T breast; 103% in the experiment with NCI/ADR-RES ovarian.

Take `O=C(Nc1ccc(-n2ccc3c(NC(=O)c4ccccc4)nccc32)cc1)c1ccc(Cl)c(C(F)(F)F)c1`: the growth with SK-MEL-2 melanoma is 53.4%; with EKVX NSCLC, 72.8%; in the experiment with SN12C renal, 47.9%; with UO-31 renal, 36.6%; in the experiment with ACHN renal, 37.1%; in the experiment on CAKI-1 renal it was 26.3%. Besides, the growth with A498 renal is 63.6%; in the experiment with CCRF-CEM leukemia it was -9.57% (active); with MOLT-4 leukemia, 8.54% (active); in the experiment on SR leukemia, -28.7% (active); with RPMI-8226 leukemia, -17.3% (active); in the experiment with OVCAR-8 ovarian it was 23%. Also, the growth is 62.9% with OVCAR-5 ovarian; 88.5% in the experiment with OVCAR-4 ovarian; 53.9% with SK-OV-3 ovarian; 36% in the experiment on IGROV1 ovarian; 22.9% in the experiment with OVCAR-3 ovarian.

Take `CCN(CC)C(=O)C1CCN(C(=O)c2ccccc2)CC1`: the growth in the experiment on SK-MEL-2 melanoma was 98.3%; in the experiment on EKVX NSCLC it was 101%; in the experiment on SN12C renal it was 101%; in the experiment on UO-31 renal, 89.2%; with TK-10 renal, 87.1%; with A498 renal it was 85.7%. The growth is 80.9% in the experiment with CCRF-CEM leukemia; 92.2% in the experiment with MOLT-4 leukemia; 102% in the experiment with SR leukemia; 97.8% in the experiment on RPMI-8226 leukemia; 103% in the experiment with OVCAR-8 ovarian; 108% with OVCAR-5 ovarian. In addition, the growth is 106% in the experiment with OVCAR-4 ovarian; 103% in the experiment with IGROV1 ovarian; 104% in the experiment with OVCAR-3 ovarian; 97% in the experiment with HS 578T breast; 97.9% in the experiment on NCI/ADR-RES ovarian.

For the compound `O=C(O)c1ccc(-n2cc(/C=N/Nc3ccc(Cl)cc3)c(-c3ccc(F)c(F)c3)n2)cc1`, the growth was 75.5% with SK-MEL-2 melanoma; 59.7% in the experiment on EKVX NSCLC; 93.2% with SN12C renal; 46% in the experiment with UO-31 renal; 94.1% in the experiment on TK-10 renal; 49.9% in the experiment on A498 renal. In addition, the growth was 32.3% in the experiment with CCRF-CEM leukemia; 37.6% in the experiment with MOLT-4 leukemia; 68.9% in the experiment on SR leukemia; 24% with RPMI-8226 leukemia; 86.6% with OVCAR-8 ovarian; 83.7% in the experiment on OVCAR-5 ovarian. The growth in the experiment with OVCAR-4 ovarian was 80.3%; in the experiment with SK-OV-3 ovarian, 100%; in the experiment with IGROV1 ovarian, 79.2%; in the experiment with OVCAR-3 ovarian, 75.2%; with HS 578T breast, 84.5%; in the experiment on NCI/ADR-RES ovarian, 73.1%.

For `CO[C@H]1/C=C/C=C/C=C/C[C@H](OC(=O)[C@@H](C)NC(=O)C2CCCCC2)[C@H](C)[C@@H](O)/C(C)=C\CCC2=CC(=O)C=C(NC(=O)C1)C2=O`, the growth in the experiment on SK-MEL-2 melanoma is -42.7% (active); in the experiment with EKVX NSCLC, -17% (active); in the experiment on SN12C renal it was -10% (active); in the experiment on UO-31 renal, 5.46% (active); in the experiment with ACHN renal, -34.8% (active); in the experiment with CAKI-1 renal, 16.3%. The growth is -2.6% (active) with A498 renal; -0.0954% (active) in the experiment on CCRF-CEM leukemia; -10.4% (active) in the experiment on MOLT-4 leukemia; 3.26% (active) in the experiment on SR leukemia; -26.5% (active) in the experiment with RPMI-8226 leukemia; -16.2% (active) with OVCAR-8 ovarian. In addition, the growth in the experiment with OVCAR-5 ovarian is 3.19% (active); in the experiment on OVCAR-4 ovarian, -13.9% (active); with SK-OV-3 ovarian, -21.3% (active); in the experiment on IGROV1 ovarian, 3.97% (active); in the experiment on OVCAR-3 ovarian, -19.9% (active); in the experiment on HS 578T breast it was -16.2% (active).

In the case of `Nn1c(CN2CCN(c3cc4c(cc3F)c(=O)c(C(=O)O)cn4C3CC3)CC2)n[nH]c1=S`, the growth is 95.9% in the experiment with SK-MEL-2 melanoma; 102% with EKVX NSCLC; 95.7% with SN12C renal; 91.7% in the experiment on UO-31 renal; 93.8% in the experiment with TK-10 renal; 97.7% in the experiment on A498 renal. The growth in the experiment on CCRF-CEM leukemia was 98.8%; in the experiment on MOLT-4 leukemia, 103%; with SR leukemia it was 99.1%; in the experiment on RPMI-8226 leukemia it was 102%; in the experiment with OVCAR-8 ovarian, 106%; in the experiment on OVCAR-5 ovarian it was 108%. The growth with OVCAR-4 ovarian is 102%; in the experiment with SK-OV-3 ovarian, 107%; in the experiment with IGROV1 ovarian, 97.3%; in the experiment with OVCAR-3 ovarian, 103%; with HS 578T breast it was 108%; with NCI/ADR-RES ovarian it was 106%.

In the case of `C#C[C@@]1(O)[C@@H](CO)O[C@@H](n2cc(C(F)(F)F)c3c(N)ncnc32)[C@@H]1O`, the growth in the experiment with SK-MEL-2 melanoma is -52.9% (active); with EKVX NSCLC it was 5.12% (active); with SN12C renal it was 9.05% (active); in the experiment with UO-31 renal it was -35.4% (active); with TK-10 renal it was 12.5%; in the experiment on A498 renal, -84.3% (active). The growth was 5.1% (active) in the experiment with CCRF-CEM leukemia; -8.68% (active) in the experiment on MOLT-4 leukemia; -6.19% (active) with SR leukemia; 2.43% (active) in the experiment on OVCAR-8 ovarian; 14.1% in the experiment with OVCAR-5 ovarian; 15.8% in the experiment with OVCAR-4 ovarian. Besides, the growth with SK-OV-3 ovarian was -7.5% (active); in the experiment with IGROV1 ovarian it was 2.75% (active); in the experiment on OVCAR-3 ovarian, -2.07% (active); in the experiment on HS 578T breast it was -15.6% (active); with NCI/ADR-RES ovarian it was 6.08% (active).

Turning to `O=C(O)c1ccc(-c2nn(-c3ccc(C(=O)O)cc3)cc2/C=N/Nc2c(F)c(F)cc(F)c2F)cc1`, the growth with SK-MEL-2 melanoma is 99.1%; in the experiment with EKVX NSCLC it was 103%; in the experiment on SN12C renal, 107%; in the experiment on UO-31 renal, 92.4%; with TK-10 renal it was 98.1%; with A498 renal, 115%. Moreover, the growth in the experiment on CCRF-CEM leukemia was 97.9%; in the experiment with MOLT-4 leukemia it was 92.8%; with SR leukemia it was 94%; in the experiment on RPMI-8226 leukemia, 103%; in the experiment with OVCAR-8 ovarian it was 108%; in the experiment on OVCAR-5 ovarian, 101%. The growth with OVCAR-4 ovarian was 111%; in the experiment with IGROV1 ovarian, 108%; with OVCAR-3 ovarian, 104%; in the experiment with HS 578T breast it was 112%; with NCI/ADR-RES ovarian, 105%.

These data come from PubChem BioAssay (NCI).
